{"source": "PubChem BioAssay (NCATS)", "note": "Results filed as inconclusive are left out. A call without a number means that no potency is given here. Values without a mark were called inactive. Calls of active or inactive are those of the source. The call rests on the fitted dose curve; in most records, active means well fitted cell-killing curve with a large enough effect; inconclusive means small, poorly fitted or top-dose-only effect, or effect the other way; inactive means no such curve, though single readings can be large or run the other way. Potency means the concentration at half of the fitted maximal effect.", "data": [{"test": "Viability qHTS for spleen associated tyrosine kinase inhibitor (SYKi) naive MV4-11 cells (AID 1963823); further: nearly all actives have a fitted effect of over 40% in size", "details": "MV4-11 AML viability, CellTiter-Glo luminescence, 72 h; series mostly up to 45 µM", "in_short": "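CellTiter-Glo luminescence, 10 min room-temperature incubation, gave viability. Cells: naive MV4-11 (500/well), treated 72 hr at 37 C, 5% CO2.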", "values": [{"molecule": "O=C(O)CCC(=O)O", "Potency": "inactive"}, {"molecule": "Nc1nonc1-c1nc2cnccc2n1C1CC1", "Potency": "2.06 µM (active)"}, {"molecule": "COc1cc(/C=C/C=O)cc(OC)c1O[C@@H]1O[C@H](CO)[C@@H](O)[C@H](O)[C@H]1O", "Potency": "inactive"}, {"molecule": "C=CC1C(O[C@@H]2O[C@H](CO)[C@@H](O)[C@H](O)[C@H]2O)OC=C(C(=O)OC)C1Cc1nccc2c1[nH]c1ccccc12", "note": "(stereo not given in full)", "Potency": "inactive"}, {"molecule": "CN1CC[C@@H](c2c(O)cc(O)c3c(=O)cc(-c4ccc(C(F)(F)F)cc4Cl)oc23)[C@@H]1CO", "Potency": "16.4 µM (active)"}, {"molecule": "C=C(C)C1CCC2(C(=O)O[C@@H]3O[C@H](CO[C@@H]4O[C@H](CO)[C@@H](O)[C@H](O)[C@H]4O)[C@@H](O)[C@H](O[C@@H]4O[C@@H](C)[C@H](O)[C@@H](O)[C@H]4O)[C@H]3O)CCC3(C(=O)O)C(CCC4C5(C)CCC(O)C(C)(C)C5CCC43C)C12", "note": "(stereo not given in full)", "viability (% of control)": "84.2% [at 9.25 µM]"}, {"molecule": "CC(NC(=O)c1ccccc1N)C(=O)O", "note": "(stereo not given)", "Potency": "inactive"}, {"molecule": "CC1(C)CCC[C@@]2(C)C1[C@H](OC(=O)/C=C/C=C/C(=O)O)C=C1COC(=O)[C@@]12O", "note": "(stereo not given in full)", "Potency": "inactive"}, {"molecule": "Cc1cc2ncc(C(=O)NCC(C)(C)NCC(=O)N3CCC[C@H]3C#N)cn2n1", "Potency": "inactive"}, {"molecule": "C=CCN(/C=C1\\C(=O)OC(COC)C2(C)C1=C(O)C(=O)C1=C2C(OC(C)=O)CC2(C)C(=O)CCC12)CC=C", "note": "(stereo not given)", "Potency": "13 µM (active)"}, {"molecule": "CC1(C)CC[C@]2(C(=O)O[C@@H]3O[C@H](CO)[C@@H](O)[C@H](O)[C@H]3O)CC[C@]3(C)C(=CCC4[C@@]5(C)CC[C@H](OC6OC(C(=O)O)C(OC7OC(CO)C(O)C(O)C7O)C(O)C6O)C(C)(C)C5CC[C@]43C)C2C1", "note": "(stereo not given in full)", "viability (% of control)": "86.6% [at 9.25 µM]"}, {"molecule": "Cc1ccc(C(=O)Nc2noc3ccccc23)cc1", "Potency": "inactive"}, {"molecule": "O=C(/C=C\\c1ccc(O)cc1)N[C@@H](Cc1ccc(O)cc1)C(=O)O", "Potency": "inactive"}, {"molecule": "COc1ccc2c(c1)C(C(=O)N(Cc1ccc(N(C)C)cc1)c1ccc(C(C)C)cc1)CCC2", "note": "(stereo not given)", "Potency": "16.4 µM (active)"}, {"molecule": "CC1(C)C(O)CCC2(C)C1C(O)C=C1COC(=O)C12O", "note": "(stereo not given)", "Potency": "inactive"}, {"molecule": "O=C(/C=C/c1ccccc1O)O[C@@H]1O[C@H](CO)[C@@H](O)[C@H](O)[C@H]1O", "Potency": "inactive"}, {"molecule": "OCC1=CC[C@@H]2C=CO[C@@H](O[C@@H]3O[C@H](CO)[C@@H](O)[C@H](O)[C@H]3O)[C@H]12", "Potency": "inactive"}, {"molecule": "OCC(CO[C@@H]1O[C@H](CO)[C@@H](O)[C@H](O)[C@H]1O)c1ccc2c(c1)OCO2", "note": "(stereo not given in full)", "Potency": "inactive"}, {"molecule": "CCC(C)/C=C(C)/C=C/C1=CC2=C(Cl)C(=O)C(C)(OC(C)=O)C(=O)C2(O)C(OC)O1", "note": "(stereo not given)", "Potency": "11.2 µM (active)"}, {"molecule": "C[C@@H]1CC[C@@]2(OC1)O[C@H]1C[C@H]3[C@@H]4CC=C5C[C@@H](O)CC[C@]5(C)[C@H]4CC[C@]3(C)[C@H]1[C@@H]2C", "Potency": "inactive"}, {"molecule": "COC(O)(CC(C)C)C1Oc2cc(C)[nH]c(=O)c2O1", "note": "(stereo not given)", "Potency": "inactive"}, {"molecule": "COC(=O)C1=CO[C@@H](O[C@@H]2O[C@H](CO[C@@H]3O[C@H](COC(=O)/C=C/c4ccc(O)cc4)[C@@H](O)[C@H](O)[C@H]3O)[C@@H](O)[C@H](O)[C@H]2O)[C@@H]2C(CO)=CC[C@H]12", "Potency": "inactive"}, {"molecule": "Cc1nc(CNc2ncnc3ccc(-c4ccc5c(c4)OCO5)cc23)cs1", "Potency": "14.6 µM (active)"}, {"molecule": "C/C=C/C=C/C=C/C(=O)O[C@@H]1[C@@H](OC)C2=C(C(=O)N(C(CCC(=O)O)C(=O)O)C2)[C@@]2(C)CCCC(C)(C)[C@H]12", "note": "(stereo not given in full)", "Potency": "inactive"}, {"molecule": "c1cc(CN2CCCCC2)cc(OCCCNc2nc3ccccc3s2)c1", "Potency": "15 µM (active)"}, {"molecule": "CCOC(=O)c1cnn(-c2ccccc2)c1NC(=O)c1cc2nc(-c3ccco3)cc(C(F)(F)Cl)n2n1", "Potency": "inactive"}, {"molecule": "CC1(C)[C@@H](O)CC[C@]2(C)[C@H]3CC=C4[C@@H]5C[C@](C)(C(=O)O)CC[C@]5(C)CC[C@@]4(C)[C@]3(C)CC[C@@H]12", "Potency": "inactive"}, {"molecule": "CC(=O)c1c(OCCN2CCCCC2)c(OCCC(C)c2ccc(F)cc2)c2oc(C)nc2c1C", "note": "(stereo not given)", "Potency": "10.3 µM (active)"}, {"molecule": "CCC/C=C1\\OC(=O)C2=C1CCC(O)C2O", "note": "(stereo not given)", "Potency": "inactive"}, {"molecule": "COc1cc(C2Oc3c(OC)cc(CCCO)cc3C2CO)ccc1O[C@H]1O[C@H](C)[C@@H](O)[C@H](O)[C@@H]1O", "note": "(stereo not given in full)", "Potency": "inactive"}, {"molecule": "COc1ccc2[nH]c3c(-c4cccc5ccccc45)nccc3c2c1", "Potency": "0.651 µM (active)"}, {"molecule": "CNCc1cc(-c2ccccc2F)n(S(=O)(=O)c2cccnc2)c1", "Potency": "inactive"}, {"molecule": "C=C(C(=O)OC)C1C(O)CC2(C)C(O)CCC(=O)C2C1O", "note": "(stereo not given)", "Potency": "inactive"}, {"molecule": "C=C[C@]1(C)C[C@H](O)[C@@H]2[C@H](OC(=O)[C@@H]2C)C1/C(C)=C/O[C@@H]1O[C@H](CO)[C@@H](O)[C@H](O)[C@H]1O", "note": "(stereo not given in full)", "Potency": "inactive"}, {"molecule": "CC12CC34C=CC(=O)C(C)(CCC(=O)O)C3C(CC1C4)O2", "note": "(stereo not given)", "Potency": "inactive"}, {"molecule": "COC(=O)C12C(=O)C(C)=C(O)C1(C)C(C)=CC1C34CCC(OC3=O)C(C)(C)C4CCC12C", "note": "(stereo not given)", "Potency": "inactive"}, {"molecule": "C[C@@H](O)[C@H](N)C(=O)N1CCC[C@H]1C(=O)N1CCC[C@H]1C(=O)N[C@H](C(N)=O)[C@@H](C)O", "viability (% of control)": "90.2% [at 9.25 µM]"}, {"molecule": "CC1CCC2(C(=O)OC3OC(CO)C(O)C(O)C3O)CCC3(C(=O)O)C(=CCC4C5(C)CCC(OC6OC(C)C(O)C(O)C6O)C(C)(C)C5CCC43C)C2C1C", "note": "(stereo not given)", "Potency": "inactive"}, {"molecule": "O=C(CCC1CCN(Cc2ccccc2)CC1)c1ccc2c(c1)NCCCC2", "Potency": "23.1 µM (active)"}, {"molecule": "CCC(=O)N1CCc2cc(OC)c(O)cc2C1", "Potency": "inactive"}]}]}
